What all share (conditions): mRNA level, 48 h; actives raise or lower the signal
Read-out in experiment [1]: Cyclin D1 (CCND1), CCND1 (gene 595)
In words: LTEA_HepaRG_CCND1: Life Technologies and Expression Analysis (LTEA) Assay for Cyclin D1 (CCND1) using HepaRG (AID 2283451). The method, boiled down:
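Differentiated human HepaRG cells in serum-free induction medium were exposed 48 h to eight half-log concentrations up to 100 uM in 0.5% DMSO; mRNA quantified by TaqMan qRT-PCR, normalized to ACTB, GAPDH, POLR2A, fitted bidirectionally versus DMSO.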

Read-out in experiment [2]: catalase (CAT), CAT (gene 847)
As to the kind of experiment: LTEA_HepaRG_CAT: Life Technologies and Expression Analysis (LTEA) Assay for catalase (CAT) using HepaRG (AID 2283452). Summed up: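 HepaRG cells in serum-free induction medium, 0.5% DMSO vehicle, exposed 48 h in duplicate over 8 half-log concentrations from 100 uM. CAT mRNA measured by qRT-PCR, normalized to ACTB, GAPDH, POLR2A; bidirectional fit versus DMSO.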

Read-out in experiment [3]: flavin-containing dimethylaniline monooxygenases 3 (FMO3), FMO3 (gene 2328)
In words: LTEA_HepaRG_FMO3: Life Technologies and Expression Analysis (LTEA) Assay for flavin-containing dimethylaniline monooxygenases 3 (FMO3) using HepaRG (AID 2283453). Summed up: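 Differentiated HepaRG cells in serum-free induction medium, exposed 48 h in duplicate to 8 half-log concentrations up to 100 uM in 0.5% DMSO. FMO3 mRNA by qRT-PCR, normalized to ACTB, GAPDH, POLR2A; bidirectional fit vs DMSO.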

Read-out in experiment [4]: Cytochrome P450 (CYP1A1), CYP1A1 (gene 1543)
As to the kind of experiment: LTEA_HepaRG_CYP1A1: Life Technologies and Expression Analysis (LTEA) Assay for Cytochrome P450 (CYP1A1) using HepaRG (AID 2283454). The method, boiled down:
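Differentiated HepaRG cells in serum-free induction medium were exposed in duplicate for 48 h to eight half-log concentrations up to 100 uM in 0.5% DMSO. CYP1A1 mRNA was quantified by TaqMan qRT-PCR, normalized to ACTB, GAPDH and POLR2A.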

Read-out in experiment [5]: CFLAR gene, CFLAR (gene 8837)
In words: LTEA_HepaRG_CFLAR: Life Technologies and Expression Analysis (LTEA) Assay for CFLAR gene using HepaRG (AID 2283455). The method, boiled down:
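Differentiated HepaRG cells in serum-free induction medium were exposed 48 h in duplicate to eight half-log concentrations up to 100 uM in 0.5% DMSO; mRNA measured by TaqMan qRT-PCR, normalized to ACTB, GAPDH, POLR2A; bidirectional fitting versus DMSO.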

Read-out in experiment [6]: Forkhead box O1 (FOXO1), FOXO1 (gene 2308)
As to the kind of experiment: LTEA_HepaRG_FOXO1: Life Technologies and Expression Analysis (LTEA) Assay for Forkhead box O1 (FOXO1) using HepaRG (AID 2283456). The method, boiled down: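 Differentiated HepaRG cells, in serum-free induction medium with 0.5% DMSO, exposed 48 h in duplicate to 8-point half-log series from 100 uM. FOXO1 mRNA measured by TaqMan qRT-PCR, normalized to ACTB, GAPDH, POLR2A; bidirectional fit versus DMSO.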

Read-out in experiment [7]: growth arrest and DNA damage 45 (GADD45A), GADD45A (gene 1647)
As to the kind of experiment: LTEA_HepaRG_GADD45A: Life Technologies and Expression Analysis (LTEA) Assay for growth arrest and DNA damage 45 (GADD45A) using HepaRG (AID 2283458). Summed up: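 Cells plated and cultured 48 h, switched to serum-free induction medium, then dosed for 48 h (100 uM top, half-log dilutions, 0.5% DMSO). RNA was isolated and transcript measured by Fluidigm qRT-PCR.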

Read-out in experiment [8]: Forkhead box O3 (FOXO3), FOXO3 (gene 2309)
In words: LTEA_HepaRG_FOXO3: Life Technologies and Expression Analysis (LTEA) Assay for Forkhead box O3 (FOXO3) using HepaRG (AID 2283459). Summed up: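 Differentiated human HepaRG cells, 48 h post-plating, exposed in duplicate for 48 h in serum-free induction medium; 8-point half-log series from 100 uM in 0.5% DMSO. FOXO3 mRNA by TaqMan qRT-PCR, normalized to ACTB/GAPDH/POLR2A; bidirectional fit versus DMSO.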

Read-out in experiment [9]: ABC Transporter (ABCB1), ABCB1 (gene 5243)
As to the kind of experiment: LTEA_HepaRG_ABCB1: Life Technologies and Expression Analysis (LTEA) Assay for ABC Transporter (ABCB1) using HepaRG (AID 2283460). The method, boiled down: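 HepaRG cells exposed in duplicate for 48 h in serum-free induction medium to eight half-log concentrations up to 100 uM in 0.5% DMSO. ABCB1 mRNA quantified by qRT-PCR, normalised to ACTB, GAPDH and POLR2A; fitted bidirectionally versus DMSO.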

Read-out in experiment [10]: ABC Transporter (ABCC3), ABCC3 (gene 8714)
In words: LTEA_HepaRG_ABCC3: Life Technologies and Expression Analysis (LTEA) Assay for ABC Transporter (ABCC3) using HepaRG (AID 2283462). The method, boiled down: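 HepaRG cells in serum-free induction medium were exposed for 48 h in duplicate to 8-point half-log concentrations topping at 100 uM in 0.5% DMSO. ABCC3 mRNA was measured by qRT-PCR normalized to ACTB, GAPDH and POLR2A, with bidirectional fitting versus DMSO.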

Read-out in experiment [11]: ABC Transporter (ABCB11), ABCB11 (gene 8647)
In words: LTEA_HepaRG_ABCB11: Life Technologies and Expression Analysis (LTEA) Assay for ABC Transporter (ABCB11) using HepaRG (AID 2283463). Summed up:
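Differentiated human HepaRG cells in serum-free induction medium, dosed in duplicate for 48 h. Eight-point half-log series from 100 uM in 0.5% DMSO; ABCB11 mRNA by qRT-PCR, normalized to ACTB, GAPDH, POLR2A, fitted bidirectionally versus DMSO.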

Read-out in experiment [12]: ABC Transporter (ABCC2), ABCC2 (gene 1244)
In words: LTEA_HepaRG_ABCC2: Life Technologies and Expression Analysis (LTEA) Assay for ABC Transporter (ABCC2) using HepaRG (AID 2283464). Summed up: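 HepaRG cells were plated 48 h, switched to serum-free induction medium, then exposed in duplicate for 48 h to 8 concentrations (top 100 uM, half-log steps, 0.5% DMSO). ABCC2 mRNA was measured by qRT-PCR normalized to ACTB/GAPDH/POLR2A; bidirectional fitting versus DMSO.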

Read-out in experiment [13]: Broad substrate specificity ATP-binding cassette transporter ABCG2 (Homo sapiens) (UniProt Q9UNQ0)
In words: LTEA_HepaRG_ABCG2: Life Technologies and Expression Analysis (LTEA) Assay for ABC Transporter (ABCG2) using HepaRG (AID 2283465). Summed up: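 Differentiated HepaRG cells were exposed for 48 h in serum-free induction medium to 8 half-log concentrations, top 100 uM, in 0.5% DMSO. ABCG2 mRNA was measured by qRT-PCR, normalized to ACTB, GAPDH and POLR2A, with bidirectional fitting versus DMSO.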

Read-out in experiment [14]: ATP-citrate lyase (ACLY), ACLY (gene 47)
In words: LTEA_HepaRG_ACLY: Life Technologies and Expression Analysis (LTEA) Assay for ATP-citrate lyase (ACLY) using HepaRG (AID 2283466). The method, boiled down: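 Differentiated HepaRG cells exposed 48 h in serum-free induction medium to eight half-log concentrations up to 100 uM in 0.5% DMSO, duplicates. Transcript measured by Fluidigm TaqMan qRT-PCR, normalized to ACTB, GAPDH, POLR2A; bidirectional fit versus DMSO.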

Read-out in experiment [15]: Peroxisomal acyl-coenzyme A oxidase 1 (ACOX1) gene, ACOX1 (gene 51)
As to the kind of experiment: LTEA_HepaRG_ACOX1: Life Technologies and Expression Analysis (LTEA) Assay for Peroxisomal acyl-coenzyme A oxidase 1 (ACOX1) gene using HepaRG (AID 2283467). Summed up: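 HepaRG cells, plated 48 h then switched to serum-free induction medium, were exposed in duplicate for 48 h to 8-point half-log concentrations up to 100 uM in 0.5% DMSO. ACOX1 mRNA was measured by qRT-PCR, normalized to ACTB/GAPDH/POLR2A, and fitted bidirectionally versus DMSO.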

Read-out in experiment [16]: Alkaline Phosphatase, Placental (ALPP) gene, ALPP (gene 250)
In words: LTEA_HepaRG_ALPP: Life Technologies and Expression Analysis (LTEA) Assay for Alkaline Phosphatase, Placental (ALPP) gene using HepaRG (AID 2283468). Summed up:
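Differentiated human HepaRG cells were plated and cultured 48 h, then exposed in duplicate for 48 h in serum-free induction medium to eight half-log concentrations from 100 uM in 0.5% DMSO. ALPP mRNA was measured by TaqMan qRT-PCR, normalized to ACTB, GAPDH, POLR2A.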

Read-out in experiment [17]: Bcl-2 (BAD) gene, BAD (gene 572)
In words: LTEA_HepaRG_BAD: Life Technologies and Expression Analysis (LTEA) Assay for Bcl-2 (BAD) gene using HepaRG (AID 2283469). Summed up: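 Differentiated HepaRG cells were exposed in duplicate in 0.5% DMSO for 48 h to eight-point half-log concentrations up to 100 uM. BAD mRNA was measured by Fluidigm TaqMan qRT-PCR, normalized to ACTB, GAPDH and POLR2A, and fitted bidirectionally against DMSO.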

Read-out in experiment [18]: Bcl-2 (BAX) gene, BAX (gene 581)
In words: LTEA_HepaRG_BAX: Life Technologies and Expression Analysis (LTEA) Assay for Bcl-2 (BAX) gene using HepaRG (AID 2283470). The method, boiled down: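 HepaRG (human liver), 48 h exposure, duplicate wells. 8-pt curve, half-log from 100 uM, 0.5% DMSO. BAX transcript by TaqMan qRT-PCR; ACTB/GAPDH/POLR2A normalization; gain or loss vs DMSO baseline.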

Read-out in experiment [19]: growth arrest and DNA damage 45 (GADD45B), GADD45B (gene 4616)
As to the kind of experiment: LTEA_HepaRG_GADD45B: Life Technologies and Expression Analysis (LTEA) Assay for growth arrest and DNA damage 45 (GADD45B) using HepaRG (AID 2283461). The method, boiled down:
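Differentiated HepaRG cells, plated 48 h then switched to serum-free induction medium, were exposed 48 h in duplicate to eight half-log concentrations from 100 uM in 0.5% DMSO; mRNA quantified by qRT-PCR, normalized to ACTB/GAPDH/POLR2A, bidirectional fit versus DMSO.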

Molecules are shown by their SMILES. Active and inactive are the calls of the source. How the source made its calls: active means hit-call score of the fitted dose curve at least 0.9, where 1 is the maximum; inactive means score below 0.9.

Chain of Broad substrate specificity ATP-binding cassette transporter ABCG2 (Homo sapiens) (Q9UNQ0 whole entry, looked up): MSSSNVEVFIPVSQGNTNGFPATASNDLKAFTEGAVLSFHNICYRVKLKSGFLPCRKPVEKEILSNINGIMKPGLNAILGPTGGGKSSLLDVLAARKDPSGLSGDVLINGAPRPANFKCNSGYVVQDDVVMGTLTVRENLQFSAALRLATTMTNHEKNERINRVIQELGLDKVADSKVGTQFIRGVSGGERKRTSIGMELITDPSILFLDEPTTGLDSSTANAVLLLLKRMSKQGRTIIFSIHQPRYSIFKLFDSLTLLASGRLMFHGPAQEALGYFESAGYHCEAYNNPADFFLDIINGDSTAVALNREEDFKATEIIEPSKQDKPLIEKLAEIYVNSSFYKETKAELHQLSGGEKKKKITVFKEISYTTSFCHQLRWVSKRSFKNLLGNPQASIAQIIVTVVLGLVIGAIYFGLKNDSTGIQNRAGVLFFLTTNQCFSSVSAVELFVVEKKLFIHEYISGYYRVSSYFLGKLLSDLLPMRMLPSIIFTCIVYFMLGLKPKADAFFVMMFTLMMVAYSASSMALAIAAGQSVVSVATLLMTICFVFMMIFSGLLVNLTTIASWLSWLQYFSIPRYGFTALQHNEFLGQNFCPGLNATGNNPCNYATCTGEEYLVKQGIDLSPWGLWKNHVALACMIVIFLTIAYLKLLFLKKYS

As to `Cc1ccc([N+](=O)[O-])cc1`, the call in experiment [1], in experiment [2], in experiment [3], in experiment [5], in [6] and in experiment [7] was inactive. For the same compound, the result in experiment [8], in [10], in experiment [11], in experiment [13], in experiment [14] and in experiment [15] was inactive. Further, the call in experiment [16], in experiment [17] and in experiment [18] was inactive. Moreover, the AC50 in experiment [4] is 9.92 µM (active); in [9], 2.47 µM (active); in [12] it was 13 µM (active).
As for `Cc1ccc(N)cc1`, the outcome in [1], in experiment [2], in experiment [3], in experiment [4], in experiment [5] and in experiment [6] was inactive. In addition, the call in [7], in experiment [8], in experiment [9], in experiment [19], in [11] and in [12] was inactive. In addition, the compound was called inactive in experiment [13], in [14], in experiment [15], in experiment [16], in [17] and in [18].

For the origin of these results see PubChem BioAssay (EPA / NIEHS).
